# Results taken from PubChem BioAssay (NCATS).
# Inconclusive results are not listed. Entries that show only a call come without a potency. The source made the active and inactive calls. Unless noted, calls follow the shape of the full dose curve.
# Experiments:
# [1] = target: Vitamin D3 receptor (Homo sapiens) (UniProt P11473); assay: qHTS assay for small molecule antagonists of vitamin D receptor signaling (AID 588541);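 also: receptor activated by calcitriol during compound treatment; series mostly up to about 77 µM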
# Procedure, shortened: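 VDR-UAS-bla HEK293T cells (2000/well, 2% charcoal-stripped FBS) were treated with titrated compounds plus 1-alpha,25-dihydroxyvitamin D3 (50 nM or 3 nM final) for 16 h at 37 C. CCF4 beta-lactamase fluorescence was read; Hill fits gave IC50.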
# [2] = target: Vitamin D3 receptor (Homo sapiens) (UniProt P11473); assay: qHTS assay for small molecule agonists of vitamin D receptor signaling (AID 588543)
# Procedure, shortened: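 GeneBLAzer VDR-UAS-bla HEK293T cells in 2% charcoal-stripped FBS medium were dosed with compound titrations for 16 h at 37 °C; CCF4 β-lactamase readout (405 nm ex, 460/530 nm em). EC50 and efficacy from Hill fits, normalized to 50 nM calcitriol (100%) and DMSO (0%).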
# [3] = qHTS assay for small molecule agonists of retinoid X receptor alpha signaling (AID 588544); settings: HEK293T RXRa-UAS-bla, beta-lactamase reporter, 18 h; 530 nm emission
# [4] = target: Retinoic acid receptor RXR-alpha (Homo sapiens) (UniProt P19793); assay: as above
# [5] = target: Thyroid hormone receptor beta (Homo sapiens) (UniProt P10828); assay: qHTS assay for small molecule agonists of thyroid hormone receptor beta signaling (AID 588545)
# Procedure, shortened: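 HEK 293 TR-UAS-bla; agonist mode; 18 hrs, 37 C; CCF4, ex 405/em 460 and 530 nm; norm. T3 10 nM = 100%, DMSO = 0%; Hill fit → EC50, efficacy.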
# [6] = qHTS assay for small molecule antagonists of retinoid X receptor alpha signaling (AID 588546; active = well fitted inhibition curve with a large enough effect in the signal ratio, with a control signal flat, not every such curve was filed as active; the % refers to the signal ratio;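 also: cells stimulated with 9-cis-retinoic acid as agonist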); settings: HEK293T RXRa-UAS-bla, beta-lactamase ratio, antagonist mode; measured here: W530 green channel, cytotoxicity proxy
# Procedure, shortened: (§1)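 Beta-lactamase reporter inhibition, read as CCF4 fluorescence ratio (ex 405, em 460/530 nm) after 2 h at RT. HEK293T UAS-bla cells, 2500/well, were stimulated with 9-cis-RA at 500 or 100 nM final alongside test compound for 18 h at 37 C.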
# [7] = target: Retinoic acid receptor RXR-alpha (Homo sapiens) (UniProt P19793); assay: as above; settings: HEK293T RXRa-UAS-bla, beta-lactamase ratio, antagonist mode
# Procedure, shortened: as §1
# [8] = target: Thyroid hormone receptor beta (Homo sapiens) (UniProt P10828); assay: qHTS assay for small molecule antagonists of thyroid hormone receptor beta signaling (AID 588547; active = well fitted inhibition curve with a large enough effect in the signal ratio, with a control signal flat, not every such curve was filed as active; the % refers to the signal ratio;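 also: cells stimulated with 0.4 nM T3 agonist during compound exposure; series mostly up to about 77 µM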); settings: TR-UAS-bla HEK293, beta-lactamase ratio, antagonist mode, 18 h
# Procedure, shortened: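 TR-UAS-bla GripTite HEK293 cells in 2% charcoal/dextran FBS medium were preincubated 4 h at 37 C, given compound (0.59 nM to 92 uM) plus 0.4 nM T3 (final) for 18 h, then CCF4 for 2 h at RT; Hill fit gave IC50.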
# [9] = target: Voltage-gated inwardly rectifying potassium channel KCNH2 (Homo sapiens) (UniProt Q12809); assay: qHTS Assay for Small Molecule Inhibitors of the Human hERG Channel Activity (AID 588834; active = well fitted curve in the direction sought with a large enough effect; an effect the other way counts as inactive or inconclusive;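 also: top concentration of the series differs between compounds; lower thallium flux fluorescence means stronger hERG block; nearly all actives have a fitted effect of over 50% in size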)
# Procedure, shortened: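 In hERG-transduced U2OS cells, dye-loaded for 1 hr at room temperature in dark, test compounds incubated 10 min at 37 °C before thallium stimulation. AC50 values derived by Hill modelling of concentration-response.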
# [10] = qHTS assay for small molecule agonists of the antioxidant response element (ARE) signaling pathway (AID 651741; active = well fitted activation curve with a large enough effect in the signal ratio; the % refers to the signal ratio)
# Procedure, shortened: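 Reporter: beta-lactamase under ARE, stably in HepG2. Exposure: 16 h, 37 C, compounds delivered in DMSO by pin tool after 5 h cell preincubation. Readout: FRET substrate fluorescence after 2 h at RT.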
# [11] = qHTS assay for small molecule activators of the p53 signaling pathway (AID 651743; active = well fitted activation curve with a large enough effect in the signal ratio, not every such curve was filed as active; the % refers to the signal ratio; also: series mostly up to about 92 µM); settings: HCT-116 p53RE-bla, beta-lactamase FRET ratio, 16 h; activation: stronger effect = higher value
# Procedure, shortened: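 Agonist-mode quantitative HTS in HCT-116 cells carrying a p53-response-element beta-lactamase reporter; 16 h compound treatment at 37 C, then FRET substrate loading for 2 h at room temperature and fluorescence read.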
# [12] = qHTS assay for small molecule disruptors of the mitochondrial membrane potential - 1 hr assay (AID 651754); also: nearly all actives have a fitted effect of over 35% in size
# Procedure, shortened: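 Mitochondrial potential in living HepG2 cells after 1 hr compound treatment at 37C was read with Mito-MPS dye added for a further 30 min. Red aggregate and green monomer fluorescence were measured; loss of potential leaves dye as cytoplasmic monomers.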
# [13] = qHTS assay for small molecule disruptors of the mitochondrial membrane potential - 5 hr assay (AID 651755); also: nearly all actives have a fitted effect of over 40% in size
# Procedure, shortened: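 Seed HepG2 overnight, add compound, incubate 5 hr at 37C and 5% CO2, stain 30 min with Mito-MPS, then measure monomer (490/535 nm) and aggregate (540/590 nm) fluorescence.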
# [14] = target: Peroxisome proliferator-activated receptor alpha (Homo sapiens) (UniProt Q07869); assay: qHTS assay for small molecule agonists of the peroxisome proliferator-activated receptor alpha (PPARalpha) signaling pathway (AID 651778; active = well fitted curve in the direction sought with a large enough effect; an effect the other way counts as inactive or inconclusive); settings: PathHunter PPARalpha complementation, chemiluminescence, 6 h; max response: stronger effect = higher value
# Procedure, shortened: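 Cells plated at 2,000/well and held overnight at 37 C, 5% CO2, then compound added by pin tool for 6 hr; after PathHunter detection reagent and 60 min at room temperature, chemiluminescence from enzyme complementation was read.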
# [15] = target: Nuclear receptor ROR-gamma (Homo sapiens) (UniProt P51449); assay: qHTS assay for small molecule antagonists of the retinoid-related orphan receptor gamma (ROR-gamma) signaling pathway (AID 651802; active = well fitted curve in the direction sought with a large enough effect; an effect the other way counts as inactive or inconclusive;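 also: CHO cells with doxycycline-induced ROR-gamma expression; luciferase reporter luminescence driven by ROR response element; series mostly up to about 92 µM; nearly all actives have a fitted effect of over 60% in size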)
# Procedure, shortened: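 Luminescence (One-Glo, 30 min RT) measured 16 h after compound addition and doxycycline induction at 37C. Reporter: RORE-luciferase under TET-inducible ROR-gamma in CHO cells.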
# [16] = qHTS assay for small molecule agonists of the antioxidant response element (ARE) signaling pathway measured by Nrf2-dependant transcriptional activity (AID 720636; active = well fitted curve in the direction sought with a large enough effect in the repeat runs; an effect the other way counts as inactive or inconclusive)
# Procedure, shortened: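 ARE-luc HepG2 cells carrying an Nrf2-responsive luciferase reporter were plated in medium with 1% dialyzed FBS, left 6 hr at 37 C to attach, then exposed to compound for 16 hr. Luciferase luminescence was read after ONE-Glo addition.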
# [17] = qHTS assay for small molecule antagonists of the retinoid-related orphan receptor gamma (ROR-gamma) signaling pathway - cell viability counter screen (AID 720652; active = well fitted curve in the direction sought with a large enough effect in the repeat runs; an effect the other way counts as inactive or inconclusive;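 also: CHO reporter cells with doxycycline-induced ROR-gamma expression; series mostly up to about 92 µM; compound exposure lasted 16 hr before ATP read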)
# Procedure, shortened: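 Cytotoxicity counter screen: intracellular ATP (CellTiter-Glo luminescence) measured in the doxycycline-induced CHO RORE-luciferase reporter line after 16 hr compound exposure at 37 C, 5% CO2.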
# [18] = qHTS assay for small molecule agonists of the antioxidant response element (ARE) signaling pathway measured by Nrf2-dependant transcriptional activity - cell viability counter screen (AID 720653; active = well fitted curve in the direction sought with a large enough effect in the repeat runs; an effect the other way counts as inactive or inconclusive); settings: ARE-bla HepG2 viability, CellTiter-Glo ATP luminescence, 16 h; max response: stronger effect = lower value
# Procedure, shortened: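 ARE-bla HepG2 cells (2,000/well) rested 5 hrs at 37C/5% CO2, then exposed to compounds in DMSO for 16 hrs. Viability was read in the same wells as intracellular ATP by luminescence, 30 min at room temperature after reagent addition.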
# [19] = qHTS assay for cell viability of HEK293 cells (AID 743288; active = well fitted curve in the direction sought with a large enough effect; an effect the other way counts as inactive or inconclusive; also: nearly all actives have a fitted effect of over 50% in size); settings: ATP luminescence (CellTiter-Glo), 18 h; max response: stronger effect = lower value
# Procedure, shortened: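 After 18 h compound exposure at 37 C, parental HEK293 cells (2,000/well) are lysed with CellTiter-Glo and luminescence is read following 30 min at room temperature.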
# [20] = qHTS assay for cell viability of the p53RE-bla HCT-116 cell line (AID 743292; active = well fitted curve in the direction sought with a large enough effect; an effect the other way counts as inactive or inconclusive; also: nearly all actives have a fitted effect of over 55% in size)
# Procedure, shortened: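 CellSensor p53RE-bla HCT-116 cells, 4,000/well, preincubated 5 h at 37 C, then exposed to compounds in DMSO for 16 h at 37 C. Viability read as CellTiter-Glo luminescence (intracellular ATP) after 30 min at room temperature.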
# [21] = NCATS anti-infectives library activity on HEK293 viability as a counter-qHTS vs the C. elegans viability qHTS (AID 1745854; active = well fitted curve in the direction sought with a large enough effect; an effect the other way counts as inactive or inconclusive)
# Procedure, shortened: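 Cytotoxicity counter-screen to a worm viability qHTS: CellTiter-Glo luminescence read 10 min after reagent addition. Compounds (final up to 41.7 uM, a 1:5 dilution series) incubated 24 hr at 37C with 1,500 HEK293 cells per well; digitonin control.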
# [22] = target: Nuclear receptor subfamily 1 group I member 2 (Rattus norvegicus) (UniProt Q9R1A7); assay: qHTS assay for small molecule activators of the rat pregnane X receptor (rPXR) signaling pathway (AID 651751; call rule not given here); settings: rPXR reporter cells, luciferase (One-Glo), 24 h
# [23] = qHTS assay for small molecule activators of the human pregnane X receptor (PXR) signaling pathway (AID 720659; call rule not given here)
# Chain of Vitamin D3 receptor (Homo sapiens) (P11473 whole entry, looked up): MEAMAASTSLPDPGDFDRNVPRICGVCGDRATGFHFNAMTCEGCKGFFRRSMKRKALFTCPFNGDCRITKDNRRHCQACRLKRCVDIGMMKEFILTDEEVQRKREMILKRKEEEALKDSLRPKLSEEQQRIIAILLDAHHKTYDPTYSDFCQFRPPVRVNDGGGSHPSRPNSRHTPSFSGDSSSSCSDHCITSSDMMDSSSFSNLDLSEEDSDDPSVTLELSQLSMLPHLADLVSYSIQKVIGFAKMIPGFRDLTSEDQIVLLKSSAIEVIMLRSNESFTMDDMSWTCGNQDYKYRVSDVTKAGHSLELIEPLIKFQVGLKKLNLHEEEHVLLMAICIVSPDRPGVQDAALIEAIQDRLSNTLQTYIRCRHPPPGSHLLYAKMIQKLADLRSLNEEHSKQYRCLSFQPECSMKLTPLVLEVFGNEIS
# Chain of Thyroid hormone receptor beta (Homo sapiens) (P10828 whole entry, looked up): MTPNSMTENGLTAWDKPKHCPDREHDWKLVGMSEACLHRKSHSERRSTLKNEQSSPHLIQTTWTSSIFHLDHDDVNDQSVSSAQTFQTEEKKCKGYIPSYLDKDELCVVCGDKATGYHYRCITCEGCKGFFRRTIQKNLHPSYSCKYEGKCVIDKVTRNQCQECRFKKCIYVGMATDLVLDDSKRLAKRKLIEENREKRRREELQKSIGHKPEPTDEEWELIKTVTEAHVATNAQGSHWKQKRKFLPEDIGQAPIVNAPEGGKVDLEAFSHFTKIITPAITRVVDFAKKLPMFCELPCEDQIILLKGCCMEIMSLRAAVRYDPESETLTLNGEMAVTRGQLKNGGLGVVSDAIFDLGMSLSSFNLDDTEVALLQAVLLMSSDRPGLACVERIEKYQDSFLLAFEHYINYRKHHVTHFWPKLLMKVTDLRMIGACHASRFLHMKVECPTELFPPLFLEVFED
# Chain of Retinoic acid receptor RXR-alpha (Homo sapiens) (P19793 whole entry, looked up): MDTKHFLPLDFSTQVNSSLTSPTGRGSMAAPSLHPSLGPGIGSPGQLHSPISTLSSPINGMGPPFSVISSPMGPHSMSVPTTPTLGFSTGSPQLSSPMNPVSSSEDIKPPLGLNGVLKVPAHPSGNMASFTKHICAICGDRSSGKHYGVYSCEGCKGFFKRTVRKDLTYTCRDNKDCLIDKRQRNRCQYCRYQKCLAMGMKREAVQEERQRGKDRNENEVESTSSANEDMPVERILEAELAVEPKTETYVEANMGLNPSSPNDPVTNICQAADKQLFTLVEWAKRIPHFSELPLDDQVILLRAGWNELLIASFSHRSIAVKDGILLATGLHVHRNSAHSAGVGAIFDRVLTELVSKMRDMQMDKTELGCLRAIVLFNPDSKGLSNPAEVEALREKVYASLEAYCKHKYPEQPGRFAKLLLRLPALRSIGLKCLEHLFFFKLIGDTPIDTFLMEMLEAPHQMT
# Chain of Voltage-gated inwardly rectifying potassium channel KCNH2 (Homo sapiens) (Q12809 whole entry, looked up): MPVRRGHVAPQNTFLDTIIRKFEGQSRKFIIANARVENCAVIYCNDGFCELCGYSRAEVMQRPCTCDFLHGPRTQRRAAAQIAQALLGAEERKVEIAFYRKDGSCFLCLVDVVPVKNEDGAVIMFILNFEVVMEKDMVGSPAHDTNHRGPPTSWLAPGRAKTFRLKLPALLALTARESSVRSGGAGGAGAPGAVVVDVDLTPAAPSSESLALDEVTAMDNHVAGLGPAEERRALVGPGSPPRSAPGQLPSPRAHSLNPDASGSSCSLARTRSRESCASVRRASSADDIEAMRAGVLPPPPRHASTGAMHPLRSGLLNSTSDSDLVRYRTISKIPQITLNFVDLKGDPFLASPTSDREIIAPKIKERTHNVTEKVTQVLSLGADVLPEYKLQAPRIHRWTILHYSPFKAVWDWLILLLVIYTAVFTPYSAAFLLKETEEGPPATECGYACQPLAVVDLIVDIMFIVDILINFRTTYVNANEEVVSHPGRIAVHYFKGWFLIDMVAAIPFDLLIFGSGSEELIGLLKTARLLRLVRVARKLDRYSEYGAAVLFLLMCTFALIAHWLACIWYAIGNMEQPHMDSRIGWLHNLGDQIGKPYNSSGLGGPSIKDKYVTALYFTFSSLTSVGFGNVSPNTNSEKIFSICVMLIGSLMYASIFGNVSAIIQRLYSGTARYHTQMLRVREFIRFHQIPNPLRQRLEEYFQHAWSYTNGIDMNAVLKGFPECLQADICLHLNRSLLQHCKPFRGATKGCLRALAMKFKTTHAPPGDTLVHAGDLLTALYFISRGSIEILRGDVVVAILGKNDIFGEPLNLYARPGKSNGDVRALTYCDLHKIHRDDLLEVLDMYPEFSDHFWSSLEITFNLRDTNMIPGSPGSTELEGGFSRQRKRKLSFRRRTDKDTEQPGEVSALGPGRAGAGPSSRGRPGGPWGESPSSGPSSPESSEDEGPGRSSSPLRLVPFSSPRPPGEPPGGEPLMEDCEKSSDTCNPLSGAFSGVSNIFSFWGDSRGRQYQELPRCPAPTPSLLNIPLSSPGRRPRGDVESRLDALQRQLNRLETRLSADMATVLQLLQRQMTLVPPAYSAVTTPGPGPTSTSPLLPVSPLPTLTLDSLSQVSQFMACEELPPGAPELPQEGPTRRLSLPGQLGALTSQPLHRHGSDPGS
# Chain of Nuclear receptor subfamily 1 group I member 2 (Rattus norvegicus) (Q9R1A7 whole entry, looked up): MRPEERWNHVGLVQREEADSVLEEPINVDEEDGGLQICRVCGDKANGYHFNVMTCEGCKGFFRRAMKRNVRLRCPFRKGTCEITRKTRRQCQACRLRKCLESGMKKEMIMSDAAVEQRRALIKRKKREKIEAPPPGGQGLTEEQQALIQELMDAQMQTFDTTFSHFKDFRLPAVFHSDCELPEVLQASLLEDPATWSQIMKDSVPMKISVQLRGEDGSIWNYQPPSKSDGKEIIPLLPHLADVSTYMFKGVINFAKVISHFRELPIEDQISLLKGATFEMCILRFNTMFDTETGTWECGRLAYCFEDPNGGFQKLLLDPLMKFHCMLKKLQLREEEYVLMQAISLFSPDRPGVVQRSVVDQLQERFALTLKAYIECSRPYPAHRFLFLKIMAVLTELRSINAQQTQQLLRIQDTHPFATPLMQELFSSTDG
# Chain of Peroxisome proliferator-activated receptor alpha (Homo sapiens) (Q07869 whole entry, looked up): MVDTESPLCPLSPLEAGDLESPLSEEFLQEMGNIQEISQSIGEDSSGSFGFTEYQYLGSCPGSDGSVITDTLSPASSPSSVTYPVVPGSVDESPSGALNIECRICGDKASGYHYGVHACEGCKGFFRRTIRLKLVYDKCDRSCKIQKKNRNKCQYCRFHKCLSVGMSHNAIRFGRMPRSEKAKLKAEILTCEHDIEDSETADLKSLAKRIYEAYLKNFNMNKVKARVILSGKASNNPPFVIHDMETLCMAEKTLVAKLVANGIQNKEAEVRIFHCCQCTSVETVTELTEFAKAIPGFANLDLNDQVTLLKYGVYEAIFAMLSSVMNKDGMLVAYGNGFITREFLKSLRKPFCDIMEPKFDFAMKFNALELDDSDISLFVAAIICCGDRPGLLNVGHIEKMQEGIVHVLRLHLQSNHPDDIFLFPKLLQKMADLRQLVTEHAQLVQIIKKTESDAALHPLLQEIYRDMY
# Chain of Nuclear receptor ROR-gamma (Homo sapiens) (P51449 whole entry, looked up): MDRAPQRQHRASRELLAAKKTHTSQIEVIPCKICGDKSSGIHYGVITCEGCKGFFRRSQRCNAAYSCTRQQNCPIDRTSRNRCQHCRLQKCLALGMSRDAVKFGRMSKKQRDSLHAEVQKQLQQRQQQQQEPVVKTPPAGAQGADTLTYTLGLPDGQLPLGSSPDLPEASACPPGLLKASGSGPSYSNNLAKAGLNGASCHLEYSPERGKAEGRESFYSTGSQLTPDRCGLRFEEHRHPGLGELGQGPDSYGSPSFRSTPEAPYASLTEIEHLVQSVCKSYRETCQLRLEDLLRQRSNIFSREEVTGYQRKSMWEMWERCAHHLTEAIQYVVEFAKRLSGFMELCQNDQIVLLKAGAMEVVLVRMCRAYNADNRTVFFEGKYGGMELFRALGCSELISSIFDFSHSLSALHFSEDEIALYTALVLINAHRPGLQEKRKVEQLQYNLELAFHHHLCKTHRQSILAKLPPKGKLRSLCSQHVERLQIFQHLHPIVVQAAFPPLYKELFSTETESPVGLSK
smiles,measurement,setting,value
O=C(/C=C/c1ccc(O)c(O)c1)O[C@@H](C(=O)O)[C@@H](OC(=O)/C=C/c1ccc(O)c(O)c1)C(=O)O,outcome,[1],inactive
same,outcome,[2],inactive
same,max response,[3],-0.499%
same,outcome,[4],inactive
same,outcome,[5],inactive
same,max response,[6],-0.233%
same,max response,[7],13% (inactive)
same,activity change % (negative = inhibition),[8],-11.2% (inactive)
same,Potency,[9],inactive
same,Potency,[10],inactive
same,activation,[11],0.853% (inactive)
same,Potency,[12],inactive
same,Potency,[13],inactive
same,max response,[14],-4.13% (inactive)
same,Potency,[15],inactive
same,Potency,[16],inactive
same,Potency,[17],inactive
same,max response,[18],27.4% (inactive)
same,max response,[19],-0.791% (inactive)
same,Potency,[20],inactive
same,Potency,[21],inactive
same,max response,[22],-5.44% (inactive)
same,outcome,[23],inactive
